Pf Dd2 inh – P. falciparum Dd2 growth inhibitors, primary screen, SYBR Green fluorescence, single dose replicates; activity change, % at 10 µM; 72 h; stronger effect = lower value; 2.3% of 94,000 active; in the data active means activity change below about -80%; inconclusive means no clear call, values can overlap the other calls
C diff HTS – C. difficile growth inhibitors, primary screen, HTS; 0.25% of 86,000 active; growth activity, negative = inhibition, % at 16 µg/mL (by protocol); AID 1259249, 2017; Clostridium difficile clinical isolate growth, OD600, 24 h; stronger effect = lower value;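 active means mean growth activity at or below -80% and every replicate also at or below -80%; inconclusive means mean at or below -80% but some replicate above -80%; inactive means mean growth activity above -80%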;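 further: 0% = DMSO wells and -100% = levofloxacin 16 µg/mL wells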
T cruzi growth-1 – T. cruzi intracellular proliferation inhibitors, primary screen, cell-based, beta-gal Tulahuen parasites, NIH3T3 host, luminescence; T. cruzi beta-gal in NIH3T3, GalScreen luminescence, 90 h; inhibition, % at 8.34 µM; 5.9% of 77,000 active; AID 624255, 2012;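 active means mean inhibition above about 93%, with at least 55% of replicates each passing it, limit read from the data, passing the limit was not always enough; inconclusive means only one of those two conditions holds; inactive means neither condition holds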
T cruzi growth-2 – T. cruzi intracellular proliferation inhibitors, confirmation, cell-based, NIH3T3 host, beta-gal parasite, luminescence, cherry-pick. 72% of 5,600 active. T. cruzi beta-gal in NIH3T3, GalScreen luminescence, 90 h. AID 651739, 2012. inhibition, % at 8.35 µM. shares compounds with T cruzi growth-1;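 active means mean replicate inhibition above about 95% and at least 55% of replicates individually reaching it, limit read from the data; inconclusive means only one of the two criteria is met; inactive means neither criterion is met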
T cruzi growth-3 – inhibitors of intracellular T. cruzi replication, confirmation, NIH3T3 host cells, beta-gal parasites, cherry-pick, set 2; 21% of 5,600 active; shares compounds with T cruzi growth-1; T. cruzi beta-gal in NIH3T3, GalScreen luminescence, 90 h; inhibition, % at 2.09 µM;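 active means mean inhibition above about 95%, with at least 55% of replicates also reaching it, limit read from the data; inconclusive means meets just one of the two conditions; inactive means meets neither condition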;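 further: plate controls were neutral control median for no effect and positive control median for full effect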
3T3 cytotox – cytotoxicity in mouse NIH/3T3 fibroblasts, confirmation, cytotoxicity control for T. cruzi proliferation inhibitor project, cell-based, cherry-pick, single point; shares compounds with T cruzi growth-1; NIH/3T3 viability, CellTiter-Glo ATP luminescence, 90 h; cytotoxicity (signal decrease), % at 8.35 µM; 14% of 5,600 active; AID 651742, 2012;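 active means mean signal decrease across replicates above about 35% based on untreated-well scatter, with enough replicates individually passing, limit read from the data; inconclusive means no rule stated though some were filed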;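 further: 0% = median of neutral control wells and 100% = median of positive control wells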
NIH3T3 tox 2 – NIH/3T3 fibroblast cytotoxicity, confirmation, cytotoxicity control, cell-based, cherry-pick, single point, set 2. shares compounds with T cruzi growth-1. NIH/3T3 viability, CellTiter-Glo ATP luminescence, 90 h. inhibition, % at 24.9 µM. 56% of 5,600 active;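 active means mean loss of cell viability signal at or above a set limit, and enough replicates individually reaching it; inconclusive means meets only the mean limit or only the replicate share; inactive means meets neither condition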;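 further: 0% = median of neutral control wells and 100% = median of positive control wells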
Starred values were filed as active, the others as inactive; ? = inconclusive; . = no result given; + = active, no number. Rows were chosen to be rich in hits. Some 6.7% of all compounds tested hit in one or more screens of this group.

SMILES	Pf Dd2 inh	C diff HTS	T cruzi growth-1	T cruzi growth-2	T cruzi growth-3	3T3 cytotox	NIH3T3 tox 2
O=C(C[C@@H]1CC[C@@H]2[C@H](COC[C@@H](O)CN2C(=O)Nc2cccc(Cl)c2)O1)NCC1CCCCC1	-8	3	55	.	.	.	.
CCCC#Cc1ccc2c(c1)O[C@@H](CN(C)S(=O)(=O)c1cccc(F)c1)[C@@H](C)CN([C@H](C)CO)S2(=O)=O	-56	23	124*	104*	85	17	19
C[C@@H]1CN([C@@H](C)CO)C(=O)c2cc(NS(=O)(=O)c3ccc(Cl)cc3)ccc2O[C@@H](C)CCCCO[C@@H]1CN(C)S(=O)(=O)c1ccc(Cl)cc1	-71	8	98*	101*	114*	-28	14
CO[C@@H]1CC[C@@H]2CCN(C)C(=O)C[C@H](c3ccccc3)CN(C)C(=O)c3cccc(C#N)c3OC[C@@H]1O2	.	-8	-23	.	.	.	.
CC(C)NC(=O)N(C)C[C@@H]1Oc2cc(C#Cc3ccc(F)cc3)ccc2S(=O)(=O)N([C@H](C)CO)C[C@@H]1C	-29	-5	111*	97*	?	11	10
CCS(=O)(=O)N1CCCCN2[C@H](CO)[C@H](c3ccc(-c4ccc(C#N)cc4)cc3)[C@H]2C1	-39	-2	114*	96*	53	5	52*
C[C@@H]1CCCCO[C@H](CN(C)C(=O)C2CCCCC2)[C@H](C)CN([C@H](C)CO)C(=O)c2cc(NS(=O)(=O)c3ccc(Cl)cc3)ccc2O1	-62	9	?	105*	74	-7	52*
CCCNC(=O)N(C)C[C@H]1Oc2cc(C#CC3CC3)ccc2S(=O)(=O)N([C@H](C)CO)C[C@H]1C	-6	6	20	.	.	.	.
C[C@H]1CN([C@@H](C)CO)S(=O)(=O)c2ccc(C#CC3(O)CCCC3)cc2O[C@H]1CN(C)C(=O)c1ccccc1	-46	-2	12	.	.	.	.
O=C(Nc1ccccc1)N1C[C@@H]2N[C@H](C1)C2c1ccc(-c2cccnc2)cc1 (stereo partly specified)	-9	-5	.	.	.	.	.
C[C@@H]1CN([C@H](C)CO)C(=O)c2cc(NC(=O)Cc3ccccc3)ccc2O[C@@H](C)CCCCO[C@H]1CN(C)C(=O)C1CCCCC1	-69	-2	42	.	.	.	.
CCCNC(=O)N1[C@@H]2c3ccc(-c4ccccc4OC)c(=O)n3C[C@H]1[C@H](CO)[C@H]2C(=O)NCC	.	-2	107*	-9	-2	-8	-6
CC(C)NC(=O)N1[C@@H](C#N)[C@H](c2ccc(C#CC3CC3)cc2)[C@@H]1CO	-43	-9	104*	105*	?	3	57*
O=C(C[C@H]1C[C@@H]2c3cc(NC(=O)c4ccc5c(c4)OCO5)ccc3O[C@@H]2[C@H](CO)O1)NCCN1CCCCC1	8	-4	-101	.	.	.	.
CCNC(=O)C[C@H]1CC[C@@H]2[C@@H](COc3ccc(NC(=O)c4cscn4)cc3C(=O)N2C)O1	-2	-12	-46	.	.	.	.
C[C@@H]1CCCCO[C@@H](CN(C)Cc2ccc(C(=O)O)cc2)[C@H](C)CN([C@@H](C)CO)C(=O)c2cc(N(C)C)ccc2O1	24	1	29	.	.	.	.
C[C@@H]1CN([C@@H](C)CO)C(=O)c2ccccc2-c2ccccc2CO[C@@H]1CN(C)C(=O)Nc1cccc(Cl)c1Cl	-65	-6	.	.	.	.	.
COc1ccc(C#Cc2ccc([C@@H]3[C@@H](CO)N4CCCCN(C(=O)c5ccncc5)C[C@H]34)cc2)cc1	-22	-5	112*	107*	38	45*	103*
CO[C@H]1CN(C)C(=O)c2cc(NS(=O)(=O)Cc3ccccc3)ccc2OC[C@@H](C)NC[C@H]1C	-15	.	-19	.	.	.	.
COc1ccccc1S(=O)(=O)N(C)C[C@@H]1Oc2ncc(-c3ccc(C)cc3)cc2C(=O)N([C@H](C)CO)C[C@@H]1C	-47	0	61	.	.	.	.
CCCNC(=O)N1CC2(C1)[C@H](c1ccccc1)[C@@H](CO)N2C(=O)c1ccncc1	48	1	.	.	.	.	.
CC(C)(C)[S@](=O)N1Cc2cc(C(=O)N3CCCCC3)nc(-c3cccc(-c4ccc(C#N)cc4)c3)c2[C@@H]1CCO	-22	.	101*	107*	75	14	18
CC(C)C#Cc1ccc2c(c1)O[C@H](CN(C)S(=O)(=O)c1cn(C)cn1)[C@@H](C)CN([C@@H](C)CO)S2(=O)=O	-4	-2	.	.	.	.	.
C[C@H](CO)N1C[C@H](C)[C@H](CN(C)Cc2ccc3c(c2)OCO3)Oc2ccc(NC(=O)Nc3ccc(C(F)(F)F)cc3)cc2CC1=O	-8	25	97*	109*	104*	19	84*
C[C@H](CO)N1C[C@H](C)[C@H](CN(C)Cc2ccc(Oc3ccccc3)cc2)Oc2ccc(NC(=O)Nc3ccc(F)cc3)cc2CC1=O	-8	37	73	.	.	.	.
SMILES	Pf Dd2 inh	C diff HTS	T cruzi growth-1	T cruzi growth-2	T cruzi growth-3	3T3 cytotox	NIH3T3 tox 2
C[C@H]1CN([C@@H](C)CO)C(=O)c2cccc(NS(=O)(=O)c3cccs3)c2O[C@H]1CN(C)CC1CC1	2	-5	10	.	.	.	.
C[C@H](O)C#Cc1ccc2c(c1)O[C@@H](CN(C)Cc1ccc(-c3ccccc3)cc1)[C@H](C)CN([C@H](C)CO)S2(=O)=O	-72	1	60	.	.	.	.
C/C=C/c1ccc(C2[C@H]3CNC[C@@H]2N3C(=O)Nc2ccc3c(c2)OCO3)cc1 (stereo partly specified)	1	10	.	.	.	.	.
C[C@H](CO)N1C[C@H](C)[C@H](CN(C)Cc2ccc(F)cc2)Oc2ncc(-c3cc4ccccc4o3)cc2C1=O	-38	19	.	.	.	.	.
CC(C)NC(=O)N(C)C[C@H]1Oc2cc(C#Cc3cccc(F)c3)ccc2S(=O)(=O)N([C@@H](C)CO)C[C@H]1C	-42	-6	100	.	.	.	.
CO[C@H]1CN(C)C(=O)c2ccc(NS(C)(=O)=O)cc2OC[C@@H](C)N(CC2CCOCC2)C[C@H]1C	32	.	-8	.	.	.	.
C[C@H](NC(=O)[C@H]1[C@H](CO)[C@H]2Cn3c(cccc3=O)[C@@H]1N2C(=O)C1CC1)c1ccccc1	7	-2	101*	6	-25	-3	-22
CC=Cc1ccc2n(c1=O)C[C@H]1[C@H](CO)[C@@H](C(=O)NCc3ccccc3Cl)N(S(C)(=O)=O)[C@@H]21 (mixture of isomers)	.	-9	107*	74	13	0	12
C[C@@H]1CCCCO[C@H](CN(C)CC2CCCCC2)[C@H](C)CN([C@@H](C)CO)C(=O)c2cc(NC(=O)c3ccccc3)ccc2O1	-64	1	115	.	.	.	.
C[C@@H]1CN([C@@H](C)CO)C(=O)Cc2cc(NS(C)(=O)=O)ccc2O[C@@H]1CN(C)Cc1ccc(C(=O)Nc2ccccc2N)cc1	8	1	.	.	.	.	.

Source: PubChem BioAssay (Broad Institute)
